Drawing on PubChem BioAssay, this text covers composite z-score for 35 compounds.

The target of the assay is Neurogenic locus notch homolog protein 3 (Homo sapiens) (UniProt Q9UM47). The assay is described as follows: NOTCH3 binders on small-molecule microarray, primary screen, biochemical, 635/667 nm fluorescence (AID 1096). As to conditions: NOTCH3 binding, 635 nm fluorescence, higher = more signal.
Chain of Neurogenic locus notch homolog protein 3 (Homo sapiens) (Q9UM47 whole entry, looked up): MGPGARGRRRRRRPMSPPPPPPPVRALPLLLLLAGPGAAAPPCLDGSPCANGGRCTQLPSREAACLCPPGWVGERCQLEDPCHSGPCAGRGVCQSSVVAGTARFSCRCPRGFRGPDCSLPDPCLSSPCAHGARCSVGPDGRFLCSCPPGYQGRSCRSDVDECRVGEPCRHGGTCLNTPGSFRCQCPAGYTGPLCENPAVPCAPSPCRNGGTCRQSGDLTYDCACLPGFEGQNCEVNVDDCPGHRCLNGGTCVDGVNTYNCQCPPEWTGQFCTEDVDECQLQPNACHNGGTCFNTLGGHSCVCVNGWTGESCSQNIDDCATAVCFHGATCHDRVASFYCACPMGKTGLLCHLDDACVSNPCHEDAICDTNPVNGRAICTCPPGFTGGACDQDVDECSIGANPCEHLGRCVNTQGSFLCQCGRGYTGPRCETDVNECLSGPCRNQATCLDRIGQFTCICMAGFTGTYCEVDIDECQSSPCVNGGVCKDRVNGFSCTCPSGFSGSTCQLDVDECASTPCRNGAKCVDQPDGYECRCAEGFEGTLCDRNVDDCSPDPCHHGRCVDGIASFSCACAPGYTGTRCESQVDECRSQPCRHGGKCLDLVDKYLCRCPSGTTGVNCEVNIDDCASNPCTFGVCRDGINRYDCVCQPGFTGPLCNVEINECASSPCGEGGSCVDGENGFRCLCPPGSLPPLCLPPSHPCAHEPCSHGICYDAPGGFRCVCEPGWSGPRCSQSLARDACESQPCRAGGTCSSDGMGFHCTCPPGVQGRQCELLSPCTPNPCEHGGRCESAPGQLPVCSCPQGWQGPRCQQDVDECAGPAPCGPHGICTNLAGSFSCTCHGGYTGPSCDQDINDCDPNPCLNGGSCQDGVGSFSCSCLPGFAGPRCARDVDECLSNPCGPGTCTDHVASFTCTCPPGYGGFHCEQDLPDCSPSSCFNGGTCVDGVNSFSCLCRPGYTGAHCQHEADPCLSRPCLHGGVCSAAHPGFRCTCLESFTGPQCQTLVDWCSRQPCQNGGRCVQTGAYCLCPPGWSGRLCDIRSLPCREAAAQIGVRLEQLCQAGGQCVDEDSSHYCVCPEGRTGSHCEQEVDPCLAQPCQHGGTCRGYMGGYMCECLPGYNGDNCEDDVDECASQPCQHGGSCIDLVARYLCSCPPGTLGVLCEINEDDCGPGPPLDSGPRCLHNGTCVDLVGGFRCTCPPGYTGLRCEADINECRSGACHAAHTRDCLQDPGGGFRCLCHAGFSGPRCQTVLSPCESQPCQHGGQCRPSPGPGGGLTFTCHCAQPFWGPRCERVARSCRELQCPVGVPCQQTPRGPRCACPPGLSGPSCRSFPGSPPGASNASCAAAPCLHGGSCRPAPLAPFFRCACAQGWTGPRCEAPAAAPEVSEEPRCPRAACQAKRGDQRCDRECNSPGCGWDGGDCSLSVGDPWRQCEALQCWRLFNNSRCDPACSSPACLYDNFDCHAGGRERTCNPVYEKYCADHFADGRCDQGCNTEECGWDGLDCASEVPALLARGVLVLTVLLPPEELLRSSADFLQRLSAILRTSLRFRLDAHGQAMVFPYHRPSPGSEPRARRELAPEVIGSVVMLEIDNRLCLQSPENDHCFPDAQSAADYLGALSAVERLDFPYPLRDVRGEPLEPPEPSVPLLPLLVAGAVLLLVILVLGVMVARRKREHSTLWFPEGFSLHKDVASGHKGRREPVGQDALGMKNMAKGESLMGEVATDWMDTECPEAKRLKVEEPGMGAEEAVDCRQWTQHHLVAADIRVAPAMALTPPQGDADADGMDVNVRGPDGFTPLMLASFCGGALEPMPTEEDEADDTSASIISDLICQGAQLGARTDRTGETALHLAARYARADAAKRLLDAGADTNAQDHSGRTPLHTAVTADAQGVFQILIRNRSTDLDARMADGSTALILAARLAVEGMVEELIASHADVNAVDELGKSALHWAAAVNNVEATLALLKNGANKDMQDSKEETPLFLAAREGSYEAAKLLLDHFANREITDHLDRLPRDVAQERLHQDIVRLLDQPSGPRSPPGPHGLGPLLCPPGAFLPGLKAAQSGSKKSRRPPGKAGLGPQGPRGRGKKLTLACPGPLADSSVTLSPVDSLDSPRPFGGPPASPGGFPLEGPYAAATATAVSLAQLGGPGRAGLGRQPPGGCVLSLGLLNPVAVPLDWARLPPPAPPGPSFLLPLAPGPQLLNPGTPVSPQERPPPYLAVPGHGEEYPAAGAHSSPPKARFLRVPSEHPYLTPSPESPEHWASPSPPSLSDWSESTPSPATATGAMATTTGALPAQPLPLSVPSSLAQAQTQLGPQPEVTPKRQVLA
As to `COC(=O)[C@@]1(Cc2ccc(F)cc2)[C@H]2c3cc(C(=O)N(C)C)n(CCc4ccc(O)c(O)c4)c3C[C@H]2CN1C(=O)c1ccccc1`, the composite z-score was 0.498.
Next, `[N-]=[N+]=Nc1ccccc1C[C@]1(C(=O)N2CCOCC2)N=C(c2ccc(OCCCO)cc2)O[C@H]1c1ccccc1N=[N+]=[N-]`: 1.04; `COCCOC(=O)N1C(=O)[C@@]2(c3cc(C#CCCO)ccc31)[C@H](c1ccc(OCCO)cc1)N1[C@H](c3ccccc3)[C@H](c3ccccc3)OC(=O)[C@H]1[C@@H]2C(=O)N1CCCCCCC1`: 1.04; `COC(=O)C(CC#Cc1ccc2c(c1)[C@]1(C(=O)N2)[C@H](c2ccc(OCCO)cc2)N2[C@H](c3ccccc3)[C@H](c3ccccc3)OC(=O)[C@H]2[C@@H]1C(=O)N1CCCCCCC1)C(=O)OC`: 1.03.
As for `O=C1C[C@@](C(=O)O)(c2ccc([N+](=O)[O-])cc2)[C@@H](c2ccc(CO)cc2)N1C1CCCCC1`, the composite z-score was determined as 1.15.
To `C=CC[C@]1(C(=O)NCC(O)CO)COC(c2ccc(OCCCO)cc2)=N1` (stereo not given in full) belongs -1.35; to `C=C(COC)C(=O)CC[C@H](OC(=O)c1cccnc1)c1ccc(OCCO)cc1`, 0.78; to `C=CCNC(=O)[C@H]1[C@@H]2C(=O)O[C@@H](c3ccccc3)[C@@H](c3ccccc3)N2[C@@H](c2ccc(OCCO)cc2)[C@]12C(=O)Nc1ccccc12`, 0.457.
Next, `C=CC1c2cc(O)c(OC)cc2CCN1C` (stereo not given): -0.821; `CC1CC/C=C\[C@H]2OC34C=CCN(c5ccc(Cl)cc5)C(=O)[C@H]3N(CCCCCCO)C(=O)[C@]4(C)C2C(=O)O1` (stereo not given in full): -0.277.
To `CCCC=C(CCC)[C@@H](NC(=O)c1ccc(C(F)(F)F)cc1)c1ccc(C(F)(F)F)cc1` belongs 1.11.
`Cc1ccccc1C(O)C1C=CC2C(=O)N(c3ccccc3)C(=O)C2N1Nc1ccccc1` (stereo not given) had a composite z-score of 1.03.
In the case of `CCOC(=O)C[C@H]1[C@H](OC(=O)c2ccccc2-c2ccccc2)[C@@H](NC(=O)c2ccc3ccccc3c2)c2cc(OCCCO)ccc2N1C(=O)Cc1ccc(OC)cc1`, the composite z-score was -0.626.
Next, `COc1ccc(C(=O)Nc2ccc3c(c2)[C@@]2(O[C@H](CCO)[C@@H]([Si](C)(C)c4ccc(OC)cc4)[C@@H]2C)C(=O)N3Cc2ccccc2)cc1`: 0.742.
Next, `COCCOC(=O)N1C(=O)[C@@]2(c3cc(C#CCC(C(=O)OC)C(=O)OC)ccc31)[C@H](c1ccc(O)cc1)N1[C@H](c3ccccc3)[C@H](c3ccccc3)OC(=O)[C@H]1[C@@H]2C(=O)Nc1nc2ccccc2s1`: 1.04; `C=C(COC)/C(=C/C[C@H](OC(C)=O)c1ccccc1OCCO)c1cc(C(=O)OC)ccc1OC`: 0.372; `O=C1[C@H]2C=C(I)[C@H](C[C@@H]2OCCCCCCO)[C@@]12CO2`: 1.13.
`CCCCC(=C=CC[C@H](O)c1ccc(CO)o1)CCO` had a composite z-score of 0.683.
Compound `COc1ccccc1CN1C(=O)c2ccccc2[C@](Cc2ccccc2I)(C(=O)NCC(C)C)[C@@H]1c1ccc(CO)cc1` displayed a composite z-score of 0.139.
Next, `C=CCC(OC(C)=O)[C@@H]1[C@@H](N(Cc2ccc(-c3ccccc3)cc2)C(=O)c2cccc3ccccc23)c2cc(OCCCO)ccc2N1C(=O)Cc1ccc(OC)cc1` (stereo not given in full): -0.477; `CC(C)N1C(=O)c2ccccc2[C@](C)(C(=O)NCC(F)(F)F)[C@@H]1c1ccc(CO)cc1`: -0.445; `O=C1NC(=O)C2C1C=CC(C(O)c1ccc([N+](=O)[O-])cc1)N2Nc1ccccn1` (stereo not given): -0.432.
To `CN1C(=O)C2C=CC(C(O)c3ccc(-c4ccccc4)s3)N(NC(=O)OC(C)(C)C)C2C1=O` (stereo not given) belongs 0.687; to `CN(C)CCCNC(=O)[C@@]1(C)c2ccccc2C(=O)N(Cc2ccc(OC(F)(F)F)cc2)[C@H]1c1ccc(CO)cc1`, -0.0992; to `COCCCNC(=O)[C@@]1(CCS(=O)(=O)c2ccccc2)COC(c2ccc(OCCCO)cc2)=N1`, 0.56.
`COC(=O)[C@@]1(Cc2ccc(OC)cc2)[C@H]2c3cc(C(=O)N4CCCC4)n(Cc4ccc(C(F)(F)F)nc4)c3C[C@H]2CN1C(=O)c1ccccc1` showed a composite z-score of 0.269.
To `COC(=O)C(CC#Cc1ccc2c(c1)[C@]1(C(=O)N2)[C@H](c2ccccc2OCCO)N2[C@H](c3ccccc3)[C@H](c3ccccc3)OC(=O)[C@H]2[C@@H]1C(=O)N1CCc2cc(OC)c(OC)cc2C1)C(=O)OC` belongs 1.09; to `COc1ccc(C(O)C2C=CC3C(=O)N(C)C(=O)C3N2N(c2ccccc2)c2ccccc2)cc1` (stereo not given), 0.791; to `COCCOC(=O)N1C(=O)[C@@]2(c3cc(C#CCC(C(=O)OC)C(=O)OC)ccc31)[C@H](C(=O)Nc1nc3ccccc3s1)[C@H]1C(=O)O[C@H](c3ccccc3)[C@H](c3ccccc3)N1[C@@H]2c1ccc(O)cc1`, 1.04.
`CC(C)(C)N1CC=CC23O[C@@H]4C=CCCOC(=O)C4[C@H]2C(=O)N(CCCCCCO)[C@@H]3C1=O` (stereo not given in full) came in with a composite z-score of 0.123.
To `O=C1C[C@@](C(=O)NCc2ccccc2)(c2ccc([N+](=O)[O-])cc2)[C@@H](c2ccc(CO)cc2)N1C1CCCCC1` belongs 0.846.
To `Cc1ccc(S[C@]2(C(=O)NCc3ccccc3)CC(=O)N(Cc3ccccc3C(F)(F)F)[C@@H]2c2ccc(CO)cc2)cc1` belongs -0.64; to `COCCOC(=O)N1C(=O)[C@@]2(c3cc(C#CCCO)ccc31)[C@H](C(N)=O)[C@H]1C(=O)O[C@H](c3ccccc3)[C@H](c3ccccc3)N1[C@@H]2c1ccccc1OCCO`, 1.15.
To `CC(C)=C1C(=O)C(c2ccccc2)=C2CN3C(=O)N(CCc4ccccc4)C(=O)[C@]3(C)[C@H]21` belongs 0.451.
Turning to `CC(C)(C)OC(=O)CC[C@@]1(C(=O)NCCN2CCOCC2)N=C(c2ccc(OCCCO)cc2)O[C@@H]1c1ccccc1CN=[N+]=[N-]`, the composite z-score turned out to be 0.461.
